In PubChem BioAssay (Tox21):
Several values for one entry are separate records, joined by “and”; a condition that tells them apart may be missing. Identical values can stand only once. Activity calls are given as the source filed them. Unless noted, calls follow the shape of the dose curve; as a rule, active = well fitted curve in the direction sought with a large enough effect in the repeat runs; inconclusive = weak or mixed curves; inactive = no such curve, though single readings can be large; an effect the other way counts as inactive or inconclusive.

Assays:
[1] = qHTS assay for identifying genotoxic compounds that show differential cytotoxicity against isogenic chicken DT40 cell lines with known DNA damage response pathways - wild type cell line (AID 743012); also: nearly all actives have a fitted effect of over 60% in size; also: potency is read from the fitted curve at half-maximal effect
Method in brief: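 Endpoint: CellTiter-Glo luminescence, 30 min RT. Cells: wild type DT40, 300/well. Exposure: compounds in DMSO, 40 h, 37 C/5% CO2, after ~0.5 h pre-incubation.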

[2] = qHTS assay for identifying genotoxic compounds that show differential cytotoxicity against isogenic chicken DT40 cell lines with known DNA damage response pathways - Rev3 mutant cell line (AID 743014); also: nearly all actives have a fitted effect of over 55% in size; also: potency is read from the fitted curve at half-maximal effect
[3] = qHTS assay for identifying genotoxic compounds that show differential cytotoxicity against isogenic chicken DT40 cell lines with known DNA damage response pathways - Rad54/Ku70 mutant cell line (AID 743015); also: nearly all actives have a fitted effect of over 60% in size; also: potency is read from the fitted curve at half-maximal effect
[4] = qHTS assay to identify small molecule antagonists of the androgen receptor (AR) signaling pathway - cell viability counter screen (AID 743033; also: nearly all actives have a fitted effect of over 45% in size; also: potency is read from the fitted curve at half-maximal effect)
[5] = qHTS assay to identify small molecule antagonists of the androgen receptor (AR) signaling pathway using the MDA cell line - cell viability counter screen (AID 743041; also: nearly all actives have a fitted effect of over 45% in size; also: potency is read from the fitted curve at half-maximal effect)
Method in brief: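 In this qHTS counter assay, fluorescence intensity after CellTiter-Fluor addition indicated viability of MDA-kb2 AR-luc cells given compounds and R1881 for 16 h at 37C.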

[6] = qHTS assay to identify small molecule antagonists of the estrogen receptor alpha (ER-alpha) signaling pathway - cell viability counter screen (AID 743074; calls by dose curve;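 also: HEK293 cells carrying ER-alpha-UAS-bla reporter stimulated with 17beta-estradiol; nearly all actives have a fitted effect of over 45% in size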; also: potency is read from the fitted curve at half-maximal effect)
[7] = qHTS assay to identify small molecule antagonists of the estrogen receptor alpha (ER-alpha) signaling pathway using the BG1 cell line - cell viability counter screen (AID 743081);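 also: compound given together with 17beta-estradiol as the ER stimulus; nearly all actives have a fitted effect of over 45% in size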; also: potency is read from the fitted curve at half-maximal effect
[8] = qHTS assay to identify small molecule antagonists of the thyroid receptor (TR) signaling pathway - cell viability counter screen (AID 743064); also: nearly all actives have a fitted effect of over 50% in size; also: potency is read from the fitted curve at half-maximal effect
Method in brief: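 Compounds were tested on GH3.TRE-Luc cells in the presence of T3 at 1 nM final. Following 23.5 h at 37 °C, cell viability was quantified by CellTiter-Fluor.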

[9] = biological target: Estrogen receptor (Homo sapiens) (UniProt P03372); assay: qHTS assay to identify small molecule agonists of the estrogen receptor alpha (ER-alpha) signaling pathway (AID 743075; calls by dose curve;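 also: HEK293 GripTite cells with ER-alpha and UAS-driven beta-lactamase reporter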; also: potency is read from the fitted curve at half-maximal effect)
[10] = biological target: Aromatase (Homo sapiens) (UniProt P11511); assay: qHTS assay to identify aromatase inhibitors (AID 743083); also: nearly all actives have a fitted effect of over 55% in size; also: potency is read from the fitted curve at half-maximal effect
[11] = qHTS assay to identify aromatase inhibitors - cell viability counter screen (AID 743084);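 also: cells stimulated with testosterone during compound exposure; nearly all actives have a fitted effect of over 55% in size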; also: potency is read from the fitted curve at half-maximal effect
[12] = qHTS assay to identify small molecule antagonists of the thyroid receptor (TR) signaling pathway (AID 743065); also: nearly all actives have a fitted effect of over 55% in size; also: potency is read from the fitted curve at half-maximal effect
Method in brief: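 GH3.TRE-Luc rat pituitary cells carrying two TR response elements driving luciferase were plated for 4 h, given compound plus 1 nM T3 (final), and incubated 23.5 h at 37 C. ONE-Glo luminescence measured reporter inhibition; CellTiter-Fluor fluorescence tracked cytotoxicity.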

[13] = test system: thyroid hormone receptor (rat, GH3 cells); assay: qHTS assay to identify small molecule agonists of the thyroid receptor (TR) signaling pathway (AID 743066; calls by dose curve)
[14] = biological target: Estrogen receptor (Homo sapiens) (UniProt P03372); assay: qHTS assay to identify small molecule antagonists of the estrogen receptor alpha (ER-alpha) signaling pathway (AID 743069; active = well fitted curve in the direction sought with a large enough effect in the signal ratio in the repeat runs, not every such curve was filed as active; inconclusive = weak or mixed curves, or effect the other way; inactive = no such curve, though single readings can be large or run the other way; the % refers to the signal ratio; also: potency is read from the fitted curve at half-maximal effect)
Method in brief: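 A 17beta-estradiol challenge was applied right after compound transfer to ER-alpha-UAS-bla HEK293 cells previously kept in charcoal-stripped serum. Plates stood 18 hr at 37C and 5% CO2; fluorescence was read following 2 hr FRET substrate loading at room temperature.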

[15] = qHTS assay to identify small molecule antagonists of the estrogen receptor alpha (ER-alpha) signaling pathway using the BG1 cell line (AID 743080; calls by dose curve;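 also: BG1 cells stimulated with 17beta-estradiol alongside compound; nearly all actives have a fitted effect of over 25% in size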; also: potency is read from the fitted curve at half-maximal effect)
Method in brief: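 Luciferase inhibition measured with ONE-Glo after 30 min at RT in BG1Luc4E2 cells given test compounds and 17beta-estradiol for 21.5 h at 37 C; CellTiter-Fluor viability read in the same wells beforehand.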

[16] = biological target: Estrogen receptor (Homo sapiens) (UniProt P03372); assay: qHTS assay to identify small molecule agonists of the estrogen receptor alpha (ER-alpha) signaling pathway using the BG1 cell line (AID 743079); also: nearly all actives have a fitted effect of over 20% in size; also: potency is read from the fitted curve at half-maximal effect

Measured: Potency

Chain of Estrogen receptor (Homo sapiens) (P03372 whole entry, looked up): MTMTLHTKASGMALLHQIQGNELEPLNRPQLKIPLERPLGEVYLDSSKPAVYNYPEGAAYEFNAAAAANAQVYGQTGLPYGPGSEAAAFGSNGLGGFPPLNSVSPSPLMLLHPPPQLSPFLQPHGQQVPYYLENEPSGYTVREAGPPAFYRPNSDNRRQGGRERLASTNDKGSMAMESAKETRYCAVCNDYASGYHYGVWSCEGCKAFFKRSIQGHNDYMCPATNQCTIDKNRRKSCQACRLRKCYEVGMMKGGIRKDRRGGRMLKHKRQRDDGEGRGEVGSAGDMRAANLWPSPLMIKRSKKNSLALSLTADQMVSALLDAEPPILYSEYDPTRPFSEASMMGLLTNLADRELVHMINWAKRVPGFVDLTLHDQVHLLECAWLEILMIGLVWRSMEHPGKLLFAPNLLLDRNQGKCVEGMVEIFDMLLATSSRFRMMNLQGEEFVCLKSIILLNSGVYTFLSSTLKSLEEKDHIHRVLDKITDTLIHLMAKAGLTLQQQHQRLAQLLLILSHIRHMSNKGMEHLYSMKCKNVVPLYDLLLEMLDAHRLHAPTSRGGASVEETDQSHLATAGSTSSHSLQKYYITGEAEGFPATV
Chain of Aromatase (Homo sapiens) (P11511 whole entry, looked up): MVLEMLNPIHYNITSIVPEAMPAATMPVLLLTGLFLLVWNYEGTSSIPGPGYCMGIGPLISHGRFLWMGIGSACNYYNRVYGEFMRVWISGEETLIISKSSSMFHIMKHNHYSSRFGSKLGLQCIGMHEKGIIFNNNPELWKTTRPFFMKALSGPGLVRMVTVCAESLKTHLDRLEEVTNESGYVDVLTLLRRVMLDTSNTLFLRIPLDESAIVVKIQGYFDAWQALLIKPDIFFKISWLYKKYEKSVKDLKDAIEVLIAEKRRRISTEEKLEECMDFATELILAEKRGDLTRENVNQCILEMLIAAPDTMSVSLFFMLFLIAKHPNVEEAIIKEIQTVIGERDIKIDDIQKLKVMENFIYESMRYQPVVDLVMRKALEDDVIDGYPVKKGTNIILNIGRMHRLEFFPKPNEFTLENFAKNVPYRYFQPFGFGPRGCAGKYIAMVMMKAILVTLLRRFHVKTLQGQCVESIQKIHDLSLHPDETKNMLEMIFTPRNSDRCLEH

Oc1ccc2ccc3cccc4ccc1c2c34
inactive: [4] | [5] | [6] | [7]
active: [1] 30.6 µM | [2] 48.6 µM | [3] 30.6 µM

CCN(CC)C(=S)[S-].CCN(CC)C(=S)[S-].[Zn+2]
active: [1] 1.21 µM | [2] 1.08 µM | [3] 1.08 µM | [4] 0.344 µM | [5] 0.96 µM | [8] 5.4 µM | [6] 4.86 µM | [9] 54.5 µM [inconclusive] | [7] 42.9 µM | [10] 0.096 µM | [11] 0.096 µM

Clc1ccc(C(c2ccccc2Cl)C(Cl)(Cl)Cl)cc1 (stereo not drawn)
active: [1] 45.1 µM | [2] 45.1 µM | [3] 28.4 µM | [8] 27.5 µM and 40.2 µM | [12] 27.5 µM and 40.2 µM
not listed: [5] | [9] | [16]
inactive: all other assays above

Cc1cc(SCc2sc(-c3ccc(C(F)(F)F)c(F)c3)nc2C)ccc1OCC(=O)O
inactive: [13] | [9] | [16] | [15] | [7]
active: [1] 54.5 µM | [2] 34.4 µM | [3] 54.5 µM | [4] 38.9 µM | [12] 61.1 µM

CC(C)CC(C)(c1ccc(O)cc1)c1ccc(O)cc1
active: [2] 27.4 µM and 38.6 µM | [3] 54.6 µM | [4] 55.1 µM | [8] 54.6 µM and 54.5 µM | [12] 27.4 µM and 38.6 µM | [6] 55.1 µM | [10] 48.7 µM | [11] 61.3 µM
inactive: [1] | [13] | [7]

CN(C)S(=O)(=O)N(SC(F)(Cl)Cl)c1ccccc1
active: [1] 0.109 µM | [2] 0.154 µM | [3] 0.109 µM | [4] 3.47 µM | [8] 1.22 µM | [12] 1.22 µM | [10] 3.44 µM | [11] 27.3 µM

N#C/C=C/C#N
active: [8] 64 µM | [12] 32.1 µM | [9] 45.7 µM [inconclusive] | [10] 28.6 µM
not listed: [11] | [15]
inactive: all other assays above

Oc1ccc(C(=C(Cl)Cl)c2ccc(O)cc2)cc1
active: [14] 48.9 µM [inconclusive] | [16] 0.243 µM | [11] 48.5 µM
not listed: [6] | [9] | [12]
inactive: all other assays above

O=C(O)C1C2CCC(O2)C1C(=O)O (stereo not drawn)
inactive: [1] | [2] | [3] | [4] | [8] | [13] | [6] | [7]

C=CC(=O)OCCCCOC(=O)C=C
inactive: [5] | [6] | [9] | [16]
active: [1] 27.3 µM | [2] 27.3 µM | [3] 27.3 µM | [8] 17.2 µM | [10] 43.3 µM | [11] 48.6 µM

CC(=O)[O-].CC(=O)[O-].O.O.[Cd+2]
inactive: [13] | [7]
active: [1] 67.6 µM | [2] 67.6 µM | [3] 60.3 µM | [4] 24.2 µM | [8] 24 µM | [6] 43 µM | [11] 42.7 µM

O=C(CCl)C(Cl)Cl
active: [1] 5.5 µM | [2] 0.692 µM | [3] 4.9 µM | [4] 6.22 µM | [8] 8.71 µM | [12] 12.3 µM | [6] 39.3 µM | [9] 13.9 µM [inconclusive] | [16] 24.6 µM | [10] 8.71 µM | [11] 8.71 µM

CC(C)(C)C(O)/C(=C\c1ccc(Cl)cc1Cl)n1cncn1 (stereo not drawn)
active: [1] 18.6 µM | [2] 18.6 µM | [3] 18.6 µM | [8] 83 µM | [12] 74 µM | [14] 59.3 µM [inhibitor] | [15] 74 µM | [10] 58.7 µM | [11] 74 µM
inactive: [5] | [6] | [9] | [7]

O=c1ssc(Cl)c1Cl
inactive: [5] | [13] | [14] | [6] | [16] | [15]
active: [1] 3.44 µM | [2] 2.17 µM | [3] 3.44 µM | [4] 43.6 µM | [8] 48.6 µM | [12] 27.3 µM | [10] 15.4 µM | [11] 17.2 µM

CC(C)CC(C)N (stereo not drawn)
not listed: [3]
inactive: all other assays above

ClC1=C(Cl)[C@]2(Cl)[C@@H]3[C@@H]4C[C@@H]([C@H]5O[C@@H]45)[C@@H]3[C@@]1(Cl)C2(Cl)Cl
inactive: [14] | [7]
active: [2] 14.5 µM | [8] 40.9 µM | [12] 30.6 µM | [10] 34.4 µM
